An excerpt weighted towards active compounds, which were near 19% of everything screened.
TDP1 inh = TDP1 (human) enzyme inhibition | recombinant TDP1, AlphaScreen DNA substrate cleavage | Potency, µM (titrated, usually from 130 µM), without a hit: top-dose activity change, negative = inhibition, actives largely listed as inhibitors | 350,000 tested, 0.28% active | AID 485290; further: potency means the concentration at half of the fitted maximal effect; nearly all actives have a fitted effect of over 40% in size
Target sequence (Q9NUW8 whole entry, looked up): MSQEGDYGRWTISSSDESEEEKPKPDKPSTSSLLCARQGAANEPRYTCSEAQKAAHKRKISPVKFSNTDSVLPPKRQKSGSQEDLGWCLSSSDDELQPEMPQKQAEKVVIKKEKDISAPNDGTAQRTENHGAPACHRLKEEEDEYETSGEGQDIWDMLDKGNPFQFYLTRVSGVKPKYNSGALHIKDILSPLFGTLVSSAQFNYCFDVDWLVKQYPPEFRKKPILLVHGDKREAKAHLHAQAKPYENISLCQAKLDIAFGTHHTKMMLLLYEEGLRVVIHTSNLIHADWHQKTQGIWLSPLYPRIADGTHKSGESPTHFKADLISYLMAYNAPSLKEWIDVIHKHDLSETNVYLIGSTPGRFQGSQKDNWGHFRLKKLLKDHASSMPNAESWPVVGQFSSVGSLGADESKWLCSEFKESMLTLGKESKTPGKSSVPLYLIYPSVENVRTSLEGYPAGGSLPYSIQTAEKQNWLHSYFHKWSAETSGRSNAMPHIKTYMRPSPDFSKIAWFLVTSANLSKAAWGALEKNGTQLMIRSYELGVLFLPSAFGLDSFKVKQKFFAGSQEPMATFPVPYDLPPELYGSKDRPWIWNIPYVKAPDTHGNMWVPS
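AlphaScreen read-out: signal falls as enzyme removes the 3' tyrosine-FITC from a 5'-biotinylated DNA oligo (15 nM, 5 min, RT). Enzyme was E. coli-made recombinant Tdp1 at 1 nM, exposed to compound for 15 min beforehand; beads 10 ug/ml, 10 min.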
DT40 TDP1 no CPT = qHTS for Inhibitors of human tyrosyl-DNA phosphodiesterase 1 (TDP1): qHTS in cells in absence of CPT. AID 686978, 2013. DT40 Tdp1-/- hTDP1 cells, no CPT, ATP luminescence, 48 h. Potency, µM (top dose mostly 46.2 µM), for inactives: top-dose activity change, negative = growth inhibition, actives largely listed as inhibitors. 420,000 tested, 15% active; further: potency means the concentration at half of the fitted maximal effect; nearly all actives have a fitted effect of over 55% in size
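No-CPT arm: Tdp1-/-;hTDP1 DT40 cells (400/well) plus compounds, incubated ≥48 hr at 37 °C. Readout CellTiter-Glo luminescence.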
Giardia kill = kills Giardia lamblia; Giardia lamblia trophozoite viability; activity change, % at 7.66 µM, hits read low; 340,000 tested, 0.15% active; in the data active means activity change below about -80%; inconclusive means between about -30% and that limit;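 further: parasites exposed to compound for two days anaerobically before the ATP read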
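Viability, read as ATP luminescence: trophozoites at 100 cells/well, compound added, 48 hrs anaerobic at 37 deg C, then 15-30 min room-temperature development before reading.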
IL1B secr inh = inhibitors of inflammasome signaling (IL-1 beta secretion). THP-1 LPS/ATP IL-1B secretion, AlphaLISA, 16 h; active compounds read low. AID 743279. 360,000 tested, 4.7% active. activity change, % at 57.5 µM; in the data active means activity change below about -50%; inconclusive means mostly about -30% to -49%
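Secreted IL-1B measured by AlphaLISA bead assay after 16 h compound exposure of THP-1 cells; compounds (final up to 57.5 uM) added 1 h before LPS (250 ng/mL) and ATP (1.25 mM) stimulation; lower signal means less secretion.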
DT40 TDP1 CPT = growth inhibition of DT40 Tdp1-/-;hTDP1 cells with camptothecin (screen for TDP1 inhibitors); chicken DT40 Tdp1-/-;hTDP1 cells + 20 nM CPT, ATP luminescence, 48 h; Potency, µM (highest dose often 46.2 µM), inactives show at the highest dose activity change, negative = growth inhibition, hits mostly inhibitors; 420,000 tested, 12% active; further: potency means the concentration at half of the fitted maximal effect; nearly all actives have a fitted effect of over 55% in size
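Chicken DT40 Tdp1-/- cells stably complemented with human TDP1 were seeded at 400 cells/well in medium containing 20 nM camptothecin, exposed to pin-transferred compounds, and grown at 37 °C for at least 48 hr. Viability was read as ATP luminescence.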
ELG1 DNA repair = ELG1-dependent DNA repair inhibition. Potency, µM (top dose mostly 46.1 µM), without a hit: at the highest dose activity change, negative = inhibition, most hits filed as inhibitors. 330,000 tested, 2.3% active. HEK293T ELG1-luciferase reporter, luminescence, 16 h; DNA damage induced by 5-fluorouridine; further: potency means the concentration at half of the fitted maximal effect; nearly all actives have a fitted effect of over 55% in size
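DMSO vehicle served as the neutral condition. Each well held 2,000 cells given 5-fluorouridine plus compound; after 16 hr at 37 °C/5% CO2, ONE-Glo was added and luciferase measured 30 min later.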
Starred values were filed as active, the others as inactive; ? = inconclusive; / = not tested or not shown; [ ] = dose if it differs, or a comment. Unless noted, the call rests on the fitted dose curve; in most records, active means well fitted curve in the direction sought with a large enough effect; inconclusive means small, poorly fitted or top-dose-only effect, or another doubt; inactive means no such curve, though single readings can be large; an effect the other way counts as inactive or inconclusive. On the % scale 0 is the no-effect control and ±100 the full control effect.

SMILES	TDP1 inh	DT40 TDP1 no CPT	Giardia kill	IL1B secr inh	DT40 TDP1 CPT	ELG1 DNA repair
Cc1cnc(-n2ncc(C(=O)N(C)Cc3cccc4ncccc34)c2C(C)C)nc1-c1ccc(F)cc1	/	-10%	/	/	-1%	/
Cc1ccc(/C=C2\C(=O)Nc3ccccc32)o1	5%	3.7µM*	-21	2	1.5µM*	12%
CCc1ccc(CNC(=O)c2c(C)oc3ncn(CC(C)C)c(=O)c23)cc1	-5%	16µM*	/	/	?	/
CSc1cccc(NC(=S)NC(=O)c2cccnc2)c1	/	-19%	?	13	-26%	1%
CC(C)[C@@H]1CC2=C(C(=O)OC(C)(C)O2)[C@H](CCc2ccccc2)O1	/	?	/	17	?	/
NNC(=O)c1cnn(-c2ccccc2)c1-n1cccc1	6%	-12%	-8	12	3%	0%
OC(CNC1CCCCCC1)COc1cccc2ccccc12 (centres undefined)	/	13µM*	-2	-105*	16µM*	5%
O=C(N/N=C/c1cccc2ccccc12)c1ccccc1Cl	/	-4%	-6	-51*	-7%	28%
COc1ccc(CNS(=O)(=O)CCNCc2ccccc2OC)cc1	/	-25%	3	6	-16%	/
O=c1c(-c2cccs2)nc2cnc(Nc3ccccc3)nc2n1C[C@H]1CCCO1	/	-6%	/	/	-8%	/
CC(OC(=O)c1cc[n+]([O-])cc1)C(=O)Nc1ccc(Cl)cn1 (centres undefined)	5%	-10%	0	24	-8%	0%
Cc1ccc(Cc2c(-c3ccc(C)cc3)nc3c(C)cc(Br)cn23)cc1	/	16µM*	/	0	16µM*	/
Cc1n(Cc2ccccc2)c2ccccc2[n+]1Cc1ccccc1	/	0.73µM*	4	-72*	1.2µM*	?
CC(=O)c1ccc(N2CCN(c3ncnc4c3c(-c3ccccc3)cn4-c3ccc(Cl)cc3)CC2)cc1	10%	?	/	/	?	/
CCNc1nc(NCC)n2c(SCC(=O)c3ccccc3Cl)nnc2n1	8%	?	-27	19	?	9%
CCOC(=O)[C@]12CCC=C1N(Cc1ccc(Cl)cc1Cl)C(=O)[C@H](CC(=O)NCCC(C)C)C2	/	21µM*	/	0	?	/
O=c1oc2ccc([N+](=O)[O-])cc2c(N2CCOCC2)c1[N+](=O)[O-]	/	/	/	/	/	7%
O=C(CN1CCN(C(=O)CNC(=O)c2ccc(N3CCCC3=O)cc2)CC1)Nc1ccccc1Cl	1%	-6%	7	-4	-2%	-58%
CCOC(=O)c1ccc(-n2c(-c3ccco3)nc3ccccc3c2=O)cc1	7%	18µM*	-5	10	12µM*	-29%
CN1CCC(N(C)S(=O)(=O)c2ccc(NC(=O)COc3cccc(C(F)(F)F)c3)cc2)CC1	0%	?	-10	-53*	?	1%
NC(=S)N=Nc1c(O)[nH]c2ccccc12	-5%	-10%	-6	-10	13%	-9%
CC(C)c1cnc2c(c1SCC(=O)Nc1ccc(OC(F)(F)F)cc1)c(=O)n(C)c(=O)n2C	-3%	8.2µM*	/	/	9.2µM*	/
Oc1ccccc1-c1cnc2cccnn12	/	?	/	28	16µM*	/
C=CCOC(=O)C1=C(C)NC(SCC)=C(C#N)C1c1ccc(Cl)cc1 (centres undefined)	-2%	0.52µM*	-6	-26	0.73µM*	?
O=C(/C=C/c1ccc(Cl)cc1)Nc1ccccc1N1CCOCC1	6%	?	0	0	?	12%
COc1cc(C)nc(N2CCCC(C(=O)Nc3cccc(Cl)c3C)C2)n1 (centres undefined)	-10%	?	-19	16	23µM*	11%

From PubChem
